HDAC3 inhib = inhibitors of human histone deacetylase 3. O15379. recombinant HDAC3, fluorogenic peptide/trypsin coupled, fluorescence. inhibition, % at 8.3 µM. 0.15% of 320,000 active. AID 2718; in the data active means inhibition above about 26%, passing the limit was not always enough; inconclusive means no clear call, values can overlap the other calls
LANA-H2A inh = blocks KSHV LANA binding to histone H2A/H2B | Q9QR71 | inhibition, % (no concentration beside the values) | 0.6% of 320,000 active | AID 2629 | cell-free LANA-H2A/H2B peptide, fluorescence polarization; in the data active means inhibition mostly above about 10%, no sharp cut-off; inactive means mostly below about 6.7%
Target sequence (Q9QR71 whole entry, looked up): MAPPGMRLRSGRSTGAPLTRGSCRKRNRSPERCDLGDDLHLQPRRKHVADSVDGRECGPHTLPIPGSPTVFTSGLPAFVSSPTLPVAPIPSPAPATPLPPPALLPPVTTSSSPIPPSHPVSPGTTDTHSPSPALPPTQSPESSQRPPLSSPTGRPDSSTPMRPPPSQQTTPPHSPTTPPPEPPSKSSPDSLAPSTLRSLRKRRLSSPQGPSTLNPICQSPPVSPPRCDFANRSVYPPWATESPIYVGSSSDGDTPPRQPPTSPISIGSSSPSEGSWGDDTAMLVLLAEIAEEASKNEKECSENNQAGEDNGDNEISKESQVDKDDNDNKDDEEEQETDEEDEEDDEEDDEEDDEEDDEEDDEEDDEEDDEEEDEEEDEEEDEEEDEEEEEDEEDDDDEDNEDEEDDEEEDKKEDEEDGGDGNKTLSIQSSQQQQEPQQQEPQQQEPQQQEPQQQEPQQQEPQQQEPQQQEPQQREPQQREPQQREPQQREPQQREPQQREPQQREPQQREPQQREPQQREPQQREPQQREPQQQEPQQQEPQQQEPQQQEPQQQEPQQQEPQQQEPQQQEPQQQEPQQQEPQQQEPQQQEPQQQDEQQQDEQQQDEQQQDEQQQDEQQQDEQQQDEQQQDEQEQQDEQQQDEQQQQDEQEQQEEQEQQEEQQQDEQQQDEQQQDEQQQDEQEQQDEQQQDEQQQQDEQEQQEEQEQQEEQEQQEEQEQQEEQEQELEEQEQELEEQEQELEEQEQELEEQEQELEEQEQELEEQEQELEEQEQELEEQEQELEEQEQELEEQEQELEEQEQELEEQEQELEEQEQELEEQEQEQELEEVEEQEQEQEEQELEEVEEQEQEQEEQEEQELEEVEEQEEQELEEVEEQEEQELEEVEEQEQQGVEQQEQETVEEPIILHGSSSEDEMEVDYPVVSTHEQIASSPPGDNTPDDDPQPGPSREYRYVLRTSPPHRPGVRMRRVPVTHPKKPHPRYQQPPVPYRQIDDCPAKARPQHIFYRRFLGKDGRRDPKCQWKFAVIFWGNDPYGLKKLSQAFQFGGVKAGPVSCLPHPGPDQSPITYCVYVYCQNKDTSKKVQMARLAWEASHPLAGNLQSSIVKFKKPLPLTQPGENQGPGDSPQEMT
m5-HT2A agonist = agonists of mouse serotonin 5-HT2A receptor (HTR2A); AID 624169; P35363; CHO-K1 mHTR2A beta-arrestin complementation, luminescence; percent of 30 µM serotonin response; 0.66% of 360,000 active; activation, % at 7.6 µM;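 active means activation above a run cutoff, the mean activation of all tested compounds plus 3 SD, cut at about 14% in these data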
CTSL1 counter = cathepsin L1 inhibition, PFM18AAP counter-screen. recombinant F. hepatica cathepsin L1, Z-Leu-Arg-MCA fluorescence. inhibition, % at 5.96 µM. 0.49% of 300,000 active;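 active means inhibition above the mean of all tested compounds plus 3 SD, set per screening campaign, cut at about 17% in these data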
Numbers stand for hits; ! = not confirmed by another sample. The list is not random: actives were taken first. Their share in the collection is about 1.7%.

Screening Cc1cc(C(=O)N2CCCC(C(=O)c3cccc(C(F)(F)F)c3)C2)nc(C)n1 (configuration not stated) returned HDAC3 inhib inactive, LANA-H2A inh 14, m5-HT2A agonist inactive and CTSL1 counter inactive.
Screening CCCc1cc(NC(=O)CCl)n(-c2ccccc2)n1 returned HDAC3 inhib inactive, LANA-H2A inh inactive, m5-HT2A agonist inactive and CTSL1 counter 79.
Cc1ccccc1NC(=O)N1c2ccccc2CC1C (configuration not stated) was read as HDAC3 inhib inactive, LANA-H2A inh 53.5, m5-HT2A agonist inactive and CTSL1 counter inactive.
For COC(=O)c1ccc(C(=O)OC)c(NC(=O)C2CCCO2)c1 (configuration not stated) the results were HDAC3 inhib inactive, LANA-H2A inh 16, m5-HT2A agonist inactive and CTSL1 counter inactive.
`COc1ccc2[nH]cc(C(=O)CCl)c2c1` gave HDAC3 inhib inactive, LANA-H2A inh inactive, m5-HT2A agonist inactive and CTSL1 counter 74.
For CC(=O)n1cc(/C=N/NC(=O)c2ccccc2O)c2ccccc21 the results were HDAC3 inhib inactive, LANA-H2A inh inactive, m5-HT2A agonist inactive and CTSL1 counter inactive.
O=C(Nc1ccc(Cl)cc1)Nn1cnnc1 was read as m5-HT2A agonist inactive.
CCCOC(=O)/C(=C\C=C\c1ccco1)NC(=O)c1ccccc1 was read as HDAC3 inhib inactive, LANA-H2A inh inactive, m5-HT2A agonist inactive and CTSL1 counter 26.2.
COc1cc(/C=C2\N=C(C)OC2=O)cc(OC)c1OC was read as HDAC3 inhib 36.1, LANA-H2A inh inactive, m5-HT2A agonist inactive and CTSL1 counter inactive.
Screening O=C(CC1C(=O)NCCN1Cc1ccccc1C(F)(F)F)NC1CCCCC1 (configuration not stated) returned HDAC3 inhib inactive, LANA-H2A inh inactive, m5-HT2A agonist inactive and CTSL1 counter inactive.
O=C1NC[C@H](CCCCN2C[C@H](Cc3ccccc3)N(CC3CCCCC3)C(=O)C2=O)N(CC2CCCCC2)C1=O was read as m5-HT2A agonist inactive.
`CCn1c(=O)c(C(=O)NNC(=O)c2ccccc2Br)c(O)c2ccccc21` gave HDAC3 inhib inactive, LANA-H2A inh 26.6, m5-HT2A agonist inactive and CTSL1 counter inactive.
CC(C)(C)OC(=O)NCCc1nnc(SCc2cccc(Cl)c2)o1 was read as HDAC3 inhib inactive, LANA-H2A inh inactive, m5-HT2A agonist inactive and CTSL1 counter inactive.
COc1ccc(OC)c(Cc2nnc(CCC(=O)N3CCCCC3c3nccs3)o2)c1 (configuration not stated) was read as HDAC3 inhib inactive, LANA-H2A inh inactive, m5-HT2A agonist inactive and CTSL1 counter inactive.
Screening C=CCCO[C@@H]1O[C@@H](C)[C@H](O)C[C@H]1O returned HDAC3 inhib inactive, LANA-H2A inh inactive and m5-HT2A agonist inactive.
Screening COc1ccccc1CCC(=O)OCC(=O)c1c(N)n(CC(C)C)c(=O)n(C)c1=O returned HDAC3 inhib inactive, LANA-H2A inh inactive, m5-HT2A agonist inactive and CTSL1 counter inactive.
`COc1ccc(-c2nnc(N3CCOCC3)c3ccccc23)cc1` gave HDAC3 inhib inactive, LANA-H2A inh inactive, m5-HT2A agonist inactive and CTSL1 counter 19.
For CCOC(=O)c1ccc(NC(=O)CCCN2C(=O)NC3(CCCC3)C2=O)cc1 the results were HDAC3 inhib inactive, LANA-H2A inh 12 and m5-HT2A agonist inactive.
`CCCCNc1c(-c2ccc(SC(C)CC)cc2)nc2cnccn12` (configuration not stated) gave HDAC3 inhib 32, LANA-H2A inh inactive and m5-HT2A agonist inactive.
`CCOC(=O)C1=C[C@]2(CC)CCCN3CCc4c(n1c1ccccc41)[C@@H]32` gave HDAC3 inhib inactive, LANA-H2A inh 19!, m5-HT2A agonist inactive and CTSL1 counter inactive.
O=C(Oc1ccc(/C=N/Nc2ccccc2)cc1)c1ccccc1 was read as HDAC3 inhib inactive, LANA-H2A inh inactive, m5-HT2A agonist inactive and CTSL1 counter inactive.
`CCOc1ccc(NC(=S)NCCCN2CCN(C3CCCCC3)CC2)cc1` gave HDAC3 inhib inactive, LANA-H2A inh active, m5-HT2A agonist inactive and CTSL1 counter inactive.
`CCCCCCCCOC(=O)c1c(CSC(=N)N)n(C)c2cc(Br)c(OC(C)=O)cc12` gave HDAC3 inhib 33, LANA-H2A inh inactive, m5-HT2A agonist inactive and CTSL1 counter inactive.
`Oc1ccc(/C=N/Nc2nc(N3CCCC3)nc(N3CCCC3)n2)cc1O` gave HDAC3 inhib inactive, LANA-H2A inh inactive, m5-HT2A agonist inactive and CTSL1 counter inactive.
`CC1=NN(C(=O)c2ccc(Cl)cc2)C(O)(c2ccccc2)C1` (configuration not stated) gave HDAC3 inhib inactive, LANA-H2A inh 9.9, m5-HT2A agonist inactive and CTSL1 counter inactive.
`Cc1nnsc1C(=O)Nc1cccc(Cl)c1` gave HDAC3 inhib inactive, LANA-H2A inh 24.6, m5-HT2A agonist inactive and CTSL1 counter inactive.
`Fc1ccccc1N1CCN(CCCNc2ccc3nncn3n2)CC1` gave HDAC3 inhib inactive, LANA-H2A inh inactive, m5-HT2A agonist 26 and CTSL1 counter inactive.
CCCS(=O)(=O)NC(=O)C1(C)CCN(C(=O)c2ccc(F)c(C)c2)C1 (configuration not stated) was read as m5-HT2A agonist inactive.
Screening O=C(Nc1ccc(F)c(Cl)c1)C1CC(=O)N(Cc2ccco2)C1 (configuration not stated) returned HDAC3 inhib inactive, LANA-H2A inh active and m5-HT2A agonist inactive.
`COC(CNC(=O)C(=O)NCC1OCCN1C(=O)c1ccc(Cl)cc1)OC` (configuration not stated) gave HDAC3 inhib inactive, LANA-H2A inh 11.2, m5-HT2A agonist inactive and CTSL1 counter inactive.
`O=C1C(=O)c2ccc(-c3ccccc3)cc2-c2ccccc21` gave HDAC3 inhib inactive, LANA-H2A inh inactive, m5-HT2A agonist inactive and CTSL1 counter 109.4.
`CCCc1cc(=O)oc2cc(C)cc(OCC(=O)Nc3ccc(CN4CCOCC4)cc3)c12` gave HDAC3 inhib inactive, LANA-H2A inh inactive, m5-HT2A agonist inactive and CTSL1 counter inactive.
Screening O=C(Nc1cccc(Cl)c1)C1=CC=CN2CCS(=O)(=O)N=C12 returned HDAC3 inhib inactive, LANA-H2A inh inactive and m5-HT2A agonist inactive.
COc1ccc2cc([C@H](C)C(=O)O)ccc2c1 was read as HDAC3 inhib inactive, LANA-H2A inh inactive, m5-HT2A agonist 41.1 and CTSL1 counter inactive.
COc1ccccc1N(CCC#N)C(=O)COC(=O)CCC(=O)c1ccc(F)cc1 was read as HDAC3 inhib inactive, LANA-H2A inh inactive and m5-HT2A agonist inactive.
For CCc1cc(=O)oc2cc(OC(C)C(=O)N3CC[C@@]4(O)CCCC[C@H]4C3)ccc12 (some centres not stated) the results were m5-HT2A agonist inactive.
`CSc1ccccc1NC(=O)CSc1nnc(CNC(=O)c2ccccc2F)n1C` gave HDAC3 inhib inactive, LANA-H2A inh inactive, m5-HT2A agonist inactive and CTSL1 counter inactive.
Screening CC(NC1CCCCC1)C(=O)NN=C(c1ccccc1)c1ccccc1 (configuration not stated) returned HDAC3 inhib inactive, LANA-H2A inh 130, m5-HT2A agonist inactive and CTSL1 counter inactive.
`O=C(O)C(C/C(=N/O)c1ccc(Br)cc1)P(=O)(c1ccccc1)c1ccccc1` (configuration not stated) gave HDAC3 inhib inactive, LANA-H2A inh 15, m5-HT2A agonist inactive and CTSL1 counter inactive.

Screening data from PubChem.
